What all share (test): PBM; 200 nM protein, PBS
Conditions in all cases: dsDNA, one strand shown

Test [1] deals with T1, NKX2-4 (Homo sapiens, UniProt Q9H2Z4 175-261, P217L).
T1 sequence: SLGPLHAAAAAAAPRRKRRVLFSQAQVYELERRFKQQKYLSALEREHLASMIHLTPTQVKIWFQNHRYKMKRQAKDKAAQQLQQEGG

For test [2], the target named is T2, NKX2-4 (Homo sapiens, UniProt Q9H2Z4 175-261, T231S).
T2 sequence: T1 sequence with L43P, T57S

The target of test [3] is T3, NKX2-4 (Homo sapiens, UniProt Q9H2Z4 175-261).
T3 sequence: T1 sequence with L43P

Test [4] addresses T4, NKX2-4 (Homo sapiens, UniProt Q9H2Z4 175-261, R246Q).
T4 sequence: T1 sequence with L43P, R72Q

Changes are numbered by the printed parent chain.

This passage reports binding signal results from article PMC11006913.

Consider GTGGCCAC, for which the binding signal with NKX2-4 [1] was 10.2 upbm affinity estimate (log intensity, higher = more binding, comparable within an allelic series); with NKX2-4 [2], 10.2 upbm affinity estimate (log intensity, higher = more binding, comparable within an allelic series); with NKX2-4 [3] it was 10.2 upbm affinity estimate (log intensity, higher = more binding, comparable within an allelic series); with NKX2-4 [4], 10.3 upbm affinity estimate (log intensity, higher = more binding, comparable within an allelic series).

In the case of GCAAGTGC, the binding signal was 11.9 upbm affinity estimate (log intensity, higher = more binding, comparable within an allelic series) with NKX2-4 [1]; 12.1 upbm affinity estimate (log intensity, higher = more binding, comparable within an allelic series) with NKX2-4 [2]; 11.7 upbm affinity estimate (log intensity, higher = more binding, comparable within an allelic series) with NKX2-4 [3]; 12.2 upbm affinity estimate (log intensity, higher = more binding, comparable within an allelic series) with NKX2-4 [4].

On to CGCCCTGA, for which the binding signal with NKX2-4 [1] is 9.84 upbm affinity estimate (log intensity, higher = more binding, comparable within an allelic series); with NKX2-4 [2], 9.84 upbm affinity estimate (log intensity, higher = more binding, comparable within an allelic series); with NKX2-4 [3] it was 9.83 upbm affinity estimate (log intensity, higher = more binding, comparable within an allelic series); in the test with NKX2-4 [4], 9.87 upbm affinity estimate (log intensity, higher = more binding, comparable within an allelic series).

Take AACGCCAG: the binding signal in the test with NKX2-4 [1] is 9.74 upbm affinity estimate (log intensity, higher = more binding, comparable within an allelic series); with NKX2-4 [2] it was 9.82 upbm affinity estimate (log intensity, higher = more binding, comparable within an allelic series); in the test with NKX2-4 [3], 9.78 upbm affinity estimate (log intensity, higher = more binding, comparable within an allelic series); in the test with NKX2-4 [4] it was 9.89 upbm affinity estimate (log intensity, higher = more binding, comparable within an allelic series).

As for CACGGCTA, the binding signal with NKX2-4 [1] was 9.31 upbm affinity estimate (log intensity, higher = more binding, comparable within an allelic series); in the test with NKX2-4 [2] it was 9.28 upbm affinity estimate (log intensity, higher = more binding, comparable within an allelic series); with NKX2-4 [3], 9.21 upbm affinity estimate (log intensity, higher = more binding, comparable within an allelic series); in the test with NKX2-4 [4], 9.29 upbm affinity estimate (log intensity, higher = more binding, comparable within an allelic series).

Take TCCACTCA: the binding signal with NKX2-4 [1] was 12.4 upbm affinity estimate (log intensity, higher = more binding, comparable within an allelic series); with NKX2-4 [2], 12.8 upbm affinity estimate (log intensity, higher = more binding, comparable within an allelic series); in the test with NKX2-4 [3], 12.3 upbm affinity estimate (log intensity, higher = more binding, comparable within an allelic series); in the test with NKX2-4 [4] it was 12.8 upbm affinity estimate (log intensity, higher = more binding, comparable within an allelic series).

Take ATCCGGTG: the binding signal in the test with NKX2-4 [1] is 9.47 upbm affinity estimate (log intensity, higher = more binding, comparable within an allelic series); with NKX2-4 [2] it was 9.42 upbm affinity estimate (log intensity, higher = more binding, comparable within an allelic series); with NKX2-4 [3], 9.41 upbm affinity estimate (log intensity, higher = more binding, comparable within an allelic series); in the test with NKX2-4 [4] it was 9.45 upbm affinity estimate (log intensity, higher = more binding, comparable within an allelic series).

As to AACGCTGG, the binding signal is 9.65 upbm affinity estimate (log intensity, higher = more binding, comparable within an allelic series) with NKX2-4 [1]; 9.71 upbm affinity estimate (log intensity, higher = more binding, comparable within an allelic series) with NKX2-4 [2]; 9.67 upbm affinity estimate (log intensity, higher = more binding, comparable within an allelic series) in the test with NKX2-4 [3]; 9.82 upbm affinity estimate (log intensity, higher = more binding, comparable within an allelic series) with NKX2-4 [4].

In the case of ATCCGGCC, the binding signal with NKX2-4 [1] was 9.77 upbm affinity estimate (log intensity, higher = more binding, comparable within an allelic series); in the test with NKX2-4 [2], 9.8 upbm affinity estimate (log intensity, higher = more binding, comparable within an allelic series); with NKX2-4 [3] it was 9.79 upbm affinity estimate (log intensity, higher = more binding, comparable within an allelic series); with NKX2-4 [4], 9.9 upbm affinity estimate (log intensity, higher = more binding, comparable within an allelic series).

In the case of TCCGGACA, the binding signal in the test with NKX2-4 [1] is 9.56 upbm affinity estimate (log intensity, higher = more binding, comparable within an allelic series); in the test with NKX2-4 [2] it was 9.6 upbm affinity estimate (log intensity, higher = more binding, comparable within an allelic series); in the test with NKX2-4 [3], 9.6 upbm affinity estimate (log intensity, higher = more binding, comparable within an allelic series); in the test with NKX2-4 [4], 9.66 upbm affinity estimate (log intensity, higher = more binding, comparable within an allelic series).

Regarding CCGCTAGG, the binding signal in the test with NKX2-4 [1] is 9.61 upbm affinity estimate (log intensity, higher = more binding, comparable within an allelic series); with NKX2-4 [2], 9.55 upbm affinity estimate (log intensity, higher = more binding, comparable within an allelic series); with NKX2-4 [3], 9.61 upbm affinity estimate (log intensity, higher = more binding, comparable within an allelic series); with NKX2-4 [4], 9.6 upbm affinity estimate (log intensity, higher = more binding, comparable within an allelic series).

On to CCTCTTCA, for which the binding signal with NKX2-4 [1] is 12.5 upbm affinity estimate (log intensity, higher = more binding, comparable within an allelic series); with NKX2-4 [2], 12.8 upbm affinity estimate (log intensity, higher = more binding, comparable within an allelic series); with NKX2-4 [3] it was 12.4 upbm affinity estimate (log intensity, higher = more binding, comparable within an allelic series); with NKX2-4 [4], 13 upbm affinity estimate (log intensity, higher = more binding, comparable within an allelic series).

Consider CACCCGTA, for which the binding signal in the test with NKX2-4 [1] is 9.75 upbm affinity estimate (log intensity, higher = more binding, comparable within an allelic series); with NKX2-4 [2], 9.83 upbm affinity estimate (log intensity, higher = more binding, comparable within an allelic series); with NKX2-4 [3], 9.77 upbm affinity estimate (log intensity, higher = more binding, comparable within an allelic series); in the test with NKX2-4 [4] it was 9.74 upbm affinity estimate (log intensity, higher = more binding, comparable within an allelic series).

For CGTTTGGC, the binding signal with NKX2-4 [1] was 9.62 upbm affinity estimate (log intensity, higher = more binding, comparable within an allelic series); with NKX2-4 [2], 9.4 upbm affinity estimate (log intensity, higher = more binding, comparable within an allelic series); in the test with NKX2-4 [3], 9.47 upbm affinity estimate (log intensity, higher = more binding, comparable within an allelic series); with NKX2-4 [4], 9.6 upbm affinity estimate (log intensity, higher = more binding, comparable within an allelic series).

On to CTCAAGAG, for which the binding signal is 12.4 upbm affinity estimate (log intensity, higher = more binding, comparable within an allelic series) with NKX2-4 [1]; 12.8 upbm affinity estimate (log intensity, higher = more binding, comparable within an allelic series) with NKX2-4 [2]; 12.3 upbm affinity estimate (log intensity, higher = more binding, comparable within an allelic series) with NKX2-4 [3]; 13 upbm affinity estimate (log intensity, higher = more binding, comparable within an allelic series) in the test with NKX2-4 [4].
